This is a sample that favours compounds with a hit; in the whole collection about 9.9% have one here.
Tau ThT inhib: qHTS for Inhibitors of Tau Fibril Formation, Thioflavin T Binding. Microtubule-associated protein tau (Homo sapiens), P10636. recombinant tau K18 P301L, heparin-induced fibrillization, ThT fluorescence. Potency, µM (top dose mostly 57.4 µM), without a hit: at the highest dose activity, negative = inhibition, usual class: inhibitors. hit rate 2.1% among 270,000. AID 1460, 2008; active means well fitted curve in the direction sought with a large enough effect; inconclusive means small, poorly fitted or top-dose-only effect, or another doubt; inactive means no such curve, though single readings can be large; an effect the other way counts as inactive or inconclusive; further: nearly all actives have a fitted effect of over 55% in size
Target sequence (P10636 561-689 P618L limits assumed): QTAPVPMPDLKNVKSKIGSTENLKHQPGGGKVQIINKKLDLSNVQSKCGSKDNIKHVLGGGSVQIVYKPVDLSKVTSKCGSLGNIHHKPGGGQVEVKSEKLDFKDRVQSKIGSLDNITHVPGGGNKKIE
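Using a mix of unlabeled (15 uM) and Alexa 594-labeled (0.24 uM) tau K18 P301L, heparin-triggered fibrillization over 6 hr at 37 C was scored by ThT fluorescence.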
HPGD inh: qHTS Assay for Inhibitors of HPGD (15-Hydroxyprostaglandin Dehydrogenase) | hit rate 4.3% among 150,000 | 15-hydroxyprostaglandin dehydrogenase [NAD(+)] (Homo sapiens), P15428 | purified HPGD, NADH fluorescence kinetic, PGE2 substrate | Potency, µM, for inactives: at the top dose activity change, negative = inhibition, most hits filed as inhibitors
Target sequence (P15428 whole entry, looked up): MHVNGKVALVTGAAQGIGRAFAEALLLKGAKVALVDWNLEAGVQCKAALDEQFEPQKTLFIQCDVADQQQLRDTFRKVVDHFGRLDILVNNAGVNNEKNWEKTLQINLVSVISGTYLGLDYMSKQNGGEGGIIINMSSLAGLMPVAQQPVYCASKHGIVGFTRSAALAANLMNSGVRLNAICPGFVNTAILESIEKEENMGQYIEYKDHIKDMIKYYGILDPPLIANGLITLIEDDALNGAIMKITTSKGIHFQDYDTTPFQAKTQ
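20 nM HPGD preincubated 15 min at room temperature with compound in 50 mM Tris-HCl pH 8, 0.01% Tween 20. Started with 1 mM NAD+ and 30 uM prostaglandin E2; NADH fluorescence (360/450 nm) read 5 times over 30-s intervals, last minus first.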
Tau fibril FP: qHTS for Inhibitors of Tau Fibril Formation, Fluorescence Polarization. K18 P301L tau heparin fibrillization, Alexa594 FP, 6 h. Potency, µM (series often up to 57.7 µM), inactives show at the highest dose activity, negative = inhibition, actives largely listed as inhibitors. hit rate 0.39% among 280,000; active means well fitted curve in the direction sought with a large enough effect; inconclusive means small, poorly fitted or top-dose-only effect, or another doubt; inactive means no such curve, though single readings can be large; an effect the other way counts as inactive or inconclusive; further: nearly all actives have a fitted effect of over 55% in size
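Recombinant K18 P301L […], labeled with Alexa 594 at 0.24 uM over 15 uM unlabeled; heparin inducer 20 uM final; 37 C, 6 hr; FP endpoint.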
JMJD2E inh: qHTS Assay for Inhibitors of Human Jumonji Domain Containing 2E (JMJD2E) | Lysine-specific demethylase 4E (Homo sapiens), B2RXH2 | JMJD2E catalytic domain, FDH-coupled NADH fluorescence (FDH is formaldehyde dehydrogenase) | Potency, µM (doses to about 57.1 µM), without a hit: at the top dose activity change, negative = inhibition, usual class: inhibitors | hit rate 1.6% among 230,000;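 further: 0% = wells with enzyme and -100% = buffer wells without enzyme; nearly all actives have a fitted effect of over 50% in size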
Target sequence (B2RXH2 1-337 limits assumed): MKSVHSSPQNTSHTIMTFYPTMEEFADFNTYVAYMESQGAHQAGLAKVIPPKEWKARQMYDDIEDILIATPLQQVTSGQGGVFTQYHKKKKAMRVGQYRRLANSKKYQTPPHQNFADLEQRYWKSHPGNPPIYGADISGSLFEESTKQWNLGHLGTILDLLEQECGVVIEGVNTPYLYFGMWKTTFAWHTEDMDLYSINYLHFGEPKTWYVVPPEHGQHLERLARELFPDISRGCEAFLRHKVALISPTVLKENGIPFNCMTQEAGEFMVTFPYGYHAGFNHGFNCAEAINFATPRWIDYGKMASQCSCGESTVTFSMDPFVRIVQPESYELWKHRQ
Tau fluor cs: Counterscreen qHTS for Inhibitors of Tau Fibril Formation, Fluorescence Polarization | tau K18 P301L Alexa594 fluorescence, heparin fibrillization | hit rate 0.93% among 280,000 | Potency, µM (doses to about 57.7 µM), for inactives: at the top dose activity change, negative = decrease; active means well fitted curve in the direction sought with a large enough effect; inconclusive means small, poorly fitted or top-dose-only effect, or another doubt; inactive means no such curve, though single readings can be large; an effect the other way counts as inactive or inconclusive; further: nearly all actives have a fitted effect of over 55% in size
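Human tau K18 P301L (15 uM unlabeled, 0.24 uM Alexa 594-labeled) in 100 mM sodium acetate pH 7 with 20 uM heparin, 6 hr at 37 C. ThT 30 uM added, 1 hr ambient; Alexa 594 FP and total fluorescence read at 555/632 nm.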
ALDH1A1 inh: qHTS Assay for Inhibitors of Aldehyde Dehydrogenase 1 (ALDH1A1); Aldehyde dehydrogenase 1A1 (Homo sapiens), P00352; AID 1030, 2008; Potency, µM (series often up to 75.3 µM), for the others: top-dose activity, negative = inhibition, actives largely listed as inhibitors; hit rate 7.3% among 220,000; Purified ALDH1A1, NADH fluorescence, propionaldehyde substrate;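 further: plate controls were no enzyme wells and a reference inhibitor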
Numbers without * were called inactive; ? = inconclusive; / = no result given; ! = a repeat was not active; [ ] = remark or other dose. Unless noted, the call rests on the fitted dose curve; in most records, active means well fitted inhibition curve with a large enough effect (not every such curve was filed as active); inconclusive means small, poorly fitted or top-dose-only effect, or another doubt; inactive means no such curve, though single readings can be large or run the other way. Unless noted, on the % scale 0 is the no-effect control and ±100 the full control effect; potency means the concentration at half of the fitted maximal effect.

SMILES | Tau ThT inhib | HPGD inh | Tau fibril FP | JMJD2E inh | Tau fluor cs | ALDH1A1 inh
O=C1CC(c2ccccc2)Sc2ccccc2N1Cc1ccccc1F (stereo unspecified) | -22.4% | / | 2.4% | / | -19.1% | /
CN(C)/C=C(/C#N)C(=O)c1cccc(Oc2ccc(C(C)(C)C)cc2)c1 | -20.5% | 22.4µM* | ? | 2.0% | -10.2% | -8.0%
CCN(CC)S(=O)(=O)c1ccc(N2CCOCC2)c(NC(=O)CC(C)(C)C)c1 | ? | / | -6.5% | 11.1% | ? | /
CCCCC(CC)CNC(=O)C(=O)c1ccccc1NC(C)=O (stereo unspecified) | 3.8% | 0.6% | 1.1% | 2.4% | -10.4% | -4.3%
O=C(Cc1ccccc1)Nc1ccc(Br)c(Cl)c1 | 13.7% | -21.1% | 9.3% | -6.4% | 10.7% | 15.8µM*
Cc1ccc2nc(CSc3nnc(NC(=O)c4ccc(C(C)(C)C)cc4)s3)cc(=O)n2c1 | 1.3% | / | -10.5% | / | -3.6% | /
Cc1cc(C)c2c(=O)cc(C(=O)Nc3ccccc3C(F)(F)F)oc2c1 | -6.6% | / | -13.1% | / | -10.4% | /
N#Cc1ccc(C(=O)Nc2ccccc2-c2nc3ccccc3s2)c(F)c1 | -1.9% | / | -14.2% | / | -7.1% | /
O=C(NCC(c1ccco1)N1CCCCC1)c1ccc2c(c1)S(=O)(=O)c1ccccc1C2=O (stereo unspecified) | ? | / | 1.4% | ? | -26.6% | 12.6µM*
CC(C)(C)OC(=O)NCC12C=CC(O1)C1C(=O)N(Cc3ccccc3)C(=O)C12 (stereo unspecified) | -19.7% | -10.5% | -1.6% | -6.1% | -3.5% | 3.16µM*
Cc1cc(Br)ccc1NC(=O)C1(S(=O)(=O)c2ccc(Cl)cc2)CC1 | -8.5% | / | -9.2% | / | ? | /
N#CC(C#N)=Cc1cn(-c2ncc(C(F)(F)F)cc2Cl)c2ccccc12 | ? | -7.2% | -13.4% | 98.4% | -18.5% | ?
O=S(=O)(NCc1ccc(F)cc1)c1ccc2[nH]c3c(c2c1)CCCC3 | -5.3% | / | 9.9% | / | 12.6µM*[quencher] | /
CC(C)Cn1c(=O)c2ccccc2n2c(SCC(=O)N3c4ccccc4CC3C)nnc12 (stereo unspecified) | 4.7% | ? | -4.3% | -8.6% | -2.6% | ?
Cc1cc(C(=O)N/N=C2\CC(=O)CC(C)(C)C2)c(C)n1-c1ccc(F)cc1 | ? | -9.6% | -5.1% | -21.9% | -15.5% | 28.2µM*
Cc1ccc(NC(=O)CN2C(=O)S/C(=C\c3ccc(-c4cccc(C(=O)O)c4C)o3)C2=O)cc1 | ? | 10µM* | -4.0% | ? | -12.6% | ?
O=c1c(N2CCN(c3cccc(Cl)c3)CC2)csc2ccc(Cl)cc12 | 8.91µM* | / | -5.0% | / | -29.3% | /
Cn1c(=O)n(Cc2ccccc2F)c(=O)c2c1nc1n2CCN1Cc1ccco1 | 6.3% | / | 9.3% | -0.8% | -7.9% | 7.94µM*
S=C(NCc1cccnc1)Nc1cccc2ccccc12 | -7.1% | -20.0% | -5.8% | ? | -6.9% | 5.01µM*
O=C(N/N=C/c1c(-c2ccccc2)[nH]c2ccccc12)c1cccnc1 | ? | / | 17.5% | -27.9% | -28.6% | 1.4%
COc1cccc(-c2nccc(NCc3ccc(OC)cc3OC)n2)c1 | / | / | / | / | / | -8.8%
O=C(C1CC1)N(Cc1ccco1)c1nc(-c2ccccc2)cs1 | ? | -25.4% | -3.9% | -3.8% | -17.5% | 6.31µM*
CCOC(=O)C1CCCN(C(=O)c2cc(-c3ccc(C)cc3)on2)C1 (stereo unspecified) | -3.2% | 15.8µM* | 5.7% | -1.6% | -5.7% | -8.4%
O=[N+]([O-])c1ccc(S(=O)(=O)CC(CN2CCOCC2)N2CCOCC2)cc1 (stereo unspecified) | -14.4% | / | -2.8% | -12.0% | -12.6% | ?
O=C1C2C(C(=O)N1CCN1CCN(Cc3ccc([N+](=O)[O-])cc3)CC1)[C@H]1C=C[C@@H]2C1 (stereo partly specified) | -11.6% | / | -9.3% | -0.7% | -12.5% | /
SMILES | Tau ThT inhib | HPGD inh | Tau fibril FP | JMJD2E inh | Tau fluor cs | ALDH1A1 inh
COc1ccccc1C(=O)NCc1nc2cccnc2n1Cc1ccc(F)cc1 | -6.8% | / | -4.0% | / | -11.6% | /
O=C(CN1CCC(NC(=O)c2ccccc2F)CC1)Nc1ccc2c(c1)OCCO2 | -3.1% | / | -6.6% | 7.0% | -9.0% | 12.6µM*
CCOc1ccc(NC(=O)CSc2nc(-c3ccc(F)cc3)cc(C(F)(F)F)c2C#N)cc1 | 2.8% | / | ? | / | 0.8% | /
Cc1[nH]nc(-c2ccc(O)cc2O)c1-c1ccc(Cl)cc1 | -15.9% | -17.7% | ? | -0.9% | 22.4µM*[quencher] | -3.9%
CC(C)(C)c1nn(-c2ccccc2)c2[nH]c(=O)c(CNc3ccc4c(c3)OCCO4)cc12 | ? | -12.9% | 7.8% | 0.2% | ? | ?
O=C(CN1CCCc2ccccc21)N/N=C/c1ccccc1 | ? | -7.9% | 10.8% | -24.8% | ? | ?
CCCCNS(=O)(=O)c1ccc2nc(-c3cccs3)cc(C(=O)NCC(OC)OC)c2c1 | -14.5% | ? | -3.2% | ? | -26.4% | ?
O=C(CCn1c(=O)c2ccccc2n(CC(=O)NCCC2=CCCCC2)c1=O)NCc1ccco1 | -1.4% | -13.5% | 5.9% | -8.8% | 2.5% | 15.8µM*
O=S(=O)(NC1CCCCC1Oc1ccccc1)c1ccc(Cl)cc1 (stereo unspecified) | -1.0% | -1.6% | 7.4% | 10.6% | -17.4% | ?
COC(=O)c1ccccc1NC(=O)CN1CCC(n2nnc3cc(C(F)(F)F)ccc32)CC1 | -7.7% | -12.7% | 2.2% | 1.8% | -7.7% | 6.5%
COc1cccc2cc(C(=O)NCCC3=CCCCC3)c(=O)oc12 | ? | / | -1.8% | ? | -18.7% | 10µM*
CCc1ccc(C2=NN(S(C)(=O)=O)C(c3cccs3)C2)cc1 (stereo unspecified) | -9.9% | -29.7% | -2.2% | 3.3% | -17.9% | 20µM*
C#Cc1ccc([C@@H]2C=C(C(=O)OCC=C)O[C@H](OCc3ccc(CO)cc3)C2)cc1 | ? | / | -8.1% | -7.5% | -16.2% | 12.6µM*
O=C1NC(=Nc2ccccc2)/C(=C/c2ccco2)S1 | 22.4µM* | -14.1% | -9.1% | ? | ? | ?
CCc1ccc(-c2cn3nc(C)c(C)nc3n2)cc1 | ? | -2.6% | ? | 28.2µM* | -12.6% | 2.82µM*
O=C(CCCc1nc2ccccc2s1)NCc1ccccc1F | 2.8% | 31.6µM* | -19.2% | 3.8% | -7.0% | ?
O=C(Cc1ccccc1)N(Cc1cccnc1)c1nc2c(Cl)cccc2s1 | -8.1% | / | -5.5% | / | -18.6% | /
CCCCC/C=C\C/C=C\C/C=C\C/C=C\CCCC(=O)O[C@@H](CO)COC(=O)CCCCCCCCCCCCCCCCC | -4.1% | -2.5% | -1.9% | -4.9% | -1.6% | -2.4%
CC(C)(C)C(=O)[C@@H]1[C@@H]2C(=O)N(C3CCCCC3)C(=O)[C@@H]2[C@H]2c3ccccc3C=CN12 | 31.6µM* | ? | ? | ? | ? | 20µM*
COC(=O)c1cccc(NC(=S)Nc2ccccc2Cl)c1 | / | / | -11.6% | -3.5% | -7.3% | /
